Screening data: PubChem BioAssay, National Center for Advancing Translational Sciences (NCATS)
An excerpt weighted towards active compounds, which were near 7.5% of everything screened.
NPC1 promoter act: activators of NPC1 promoter; AID 485313; 2.4% of 320,000 active; Huh7 NPC1 promoter luciferase reporter, 24 h; Potency, µM (highest dose often 9.22 µM), for inactives: at the highest dose activation, most hits filed as activators; note: % of control where 0% means no effect; nearly all actives have a fitted effect of over 60% in size
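Luciferase expression driven by the NPC1 promoter was measured in stably transfected Huh7 cells after a 24 h compound incubation, using a luciferase reagent and a luminescence read.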
SMN2 splice enh: increases expression of the SMN2 splice variant; 2.8% of 210,000 active; HEK293 SMN2-luciferase splicing reporter, luminescence, 30-36 h; AID 1458; Potency, µM (highest dose often 46.1 µM), without a hit: at the top dose activity change, positive = activation, usual class: activators; note: % of control where 0% means no effect; nearly all actives have a fitted effect of over 55% in size
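HEK293 cells carry an SMN2 […]–luciferase reporter in which exon 7 inclusion puts luciferase in frame. Cells were plated 10-12 h before compound addition, then incubated 30-36 h at 37C. ONE-Glo luminescence was read; sodium butyrate at 4.5 mM final served as control.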
ELG1 genotox: genotoxicity induction in ELG1-luciferase HEK293T cells. HEK293T ELG1-luciferase reporter, luminescence, 16 h. Potency, µM (top dose mostly 46 µM), for inactives: at the top dose activity change, positive = activation, actives largely listed as activators. 1.3% of 330,000 active; note: % of control where 0% means no effect; nearly all actives have a fitted effect of over 60% in size
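ELG1-luciferase HEK293T cells, 2,000/well; compound pinned in; 16 hr, 37 °C, 5% CO2; ONE-Glo, 30 min RT; luminescence on CCD imager.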
Rab9 prom act: Rab9 promoter activation; 2.8% of 320,000 active; Potency, µM (titrated, usually from 9.22 µM), without a hit: at the highest dose activation, negative = inhibition, hits mostly activators; AID 485297; Huh7 Rab9 promoter-luciferase reporter, luminescence, 24 h; note: % of control where 0% means no effect; nearly all actives have a fitted effect of over 60% in size
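Steps: seed 1500 Huh7 Rab9-luc cells per well, rest 2 h at 37 °C; add compound in DMSO; incubate 24 h; add luciferase reagent, 10 min ambient; read luminescence.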
Luc counter: Kinase-Glo luciferase inhibition (counter-screen). 0.28% of 200,000 active. Kinase-Glo luciferase, ATP luminescence, 8 min. AID 1379. Q27757. Potency, µM (series often up to 38.3 µM), for the others: top-dose activity change, negative = inhibition, hits mostly inhibitors; note: % is set by controls: 0 for no effect and ±100 for the full control effect; nearly all actives have a fitted effect of over 60% in size
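Compound is pinned into ATP-containing buffer (10 uM ATP, imidazole pH 7.2, 7 mM MgCl2). Kinase-Glo luciferase reagent is then added. Light output is recorded following an 8-min room-temperature incubation.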
FLuc counter: firefly luciferase modulation, counter-screen for miR-21 project | P08659 | purified FLuc, Km substrates, luminescence inhibition | Potency, µM (highest dose often 57.5 µM), for the others: top-dose activity change, negative = inhibition, hits mostly inhibitors | 6.9% of 360,000 active;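 note: plate controls were vehicle for no effect and reference inhibitor for full effect; nearly all actives have a fitted effect of over 55% in size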
Target sequence (P08659 whole entry, looked up): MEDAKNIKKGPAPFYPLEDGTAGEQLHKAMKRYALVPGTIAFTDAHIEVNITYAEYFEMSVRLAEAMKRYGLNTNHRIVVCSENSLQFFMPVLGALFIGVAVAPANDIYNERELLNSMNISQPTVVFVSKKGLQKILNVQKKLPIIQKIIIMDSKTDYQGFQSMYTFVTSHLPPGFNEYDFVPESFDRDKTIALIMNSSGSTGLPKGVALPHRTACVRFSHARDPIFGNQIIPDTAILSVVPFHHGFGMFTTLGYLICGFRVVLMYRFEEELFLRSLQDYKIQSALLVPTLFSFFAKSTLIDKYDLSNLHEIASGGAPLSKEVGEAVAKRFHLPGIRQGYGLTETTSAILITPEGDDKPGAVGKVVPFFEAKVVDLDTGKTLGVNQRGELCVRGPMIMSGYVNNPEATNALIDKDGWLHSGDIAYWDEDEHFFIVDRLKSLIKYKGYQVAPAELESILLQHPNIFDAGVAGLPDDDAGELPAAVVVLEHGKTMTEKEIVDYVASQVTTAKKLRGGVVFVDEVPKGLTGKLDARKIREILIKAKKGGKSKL
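Biochemical qHTS of compounds, final roughly 60 µM downward over six points, against 10 nM purified firefly luciferase using Km concentrations of substrates (10 uM D-luciferin, 10 uM ATP) in Tris acetate pH 7.5 buffer; luminescence output.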
* hit, by the source's call; ? = inconclusive; nt = no result shown; [ ] = dose if it differs, or a comment. Calls come from the whole dose curve; as a rule, active = well fitted curve in the direction sought with a large enough effect; inconclusive = small, poorly fitted or top-dose-only effect, or another doubt; inactive = no such curve, though single readings can be large; an effect the other way counts as inactive or inconclusive. Potency is the fitted concentration of half-maximal effect.

SMILES	NPC1 promoter act	SMN2 splice enh	ELG1 genotox	Rab9 prom act	Luc counter	FLuc counter
Clc1ccc(C#Cc2cccnc2)cc1	19.2%	nt	13.5%	24.0%	nt	13.5µM*
COc1cc(/C=N/Nc2nc3ccccc3s2)cc([N+](=O)[O-])c1O	?	nt	4.4%	21.8%	nt	10.7µM*
O=C(CCSc1ccccc1)N1CCN(c2ccccc2)CC1	2.82µM*	22.4µM*	?	2.82µM*	2.6%	19µM*
Cn1nnnc1SCCCNCc1ccc(-c2ccc(Br)cc2)o1	nt	nt	nt	nt	nt	-13.1%
O=C(Nc1ccccc1)N1CC=C(c2ccc(F)cc2)CC1	4.47µM*	11.2µM*	?	1µM*	-8.2%	23.9µM*
CN(C)c1ccc(-c2nn3c(-c4cccnc4)nnc3s2)cc1	-4.0%	-15.3%	?	0.4%	-6.6%	-7.4%
Cc1ccc(S(=O)(=O)N(CC(=O)Nc2ccc3c(c2)OCO3)c2ccc(C)c(Cl)c2)cc1	nt	-1.5%	nt	nt	nt	-8.6%
O=C(Nc1cc(Cl)ccc1N1CCOCC1)c1ccco1	-1.7%	nt	0.6%	-0.4%	nt	1.6%
COc1cc(OC)c(NC(=O)C2=C(C)C(=O)OC23CCN(C(C)=O)CC3)cc1Cl	nt	nt	nt	nt	nt	0.7%
COC(=O)c1ccc2nc(-c3cccc(N)c3)cn2c1	0.501µM*	nt	?	1µM*	-28.4%	0.601µM*
Nc1nn2c(-c3ccccc3)cc(=O)[nH]c2c1N=Nc1ccc(Br)cc1	-1.0%	-58.1%	-13.3%	1.7%	-0.1%	21.3µM*
Cc1c2cnn(-c3ccccc3)c(=O)c2c(C)n1CC(=O)NCCc1ccc(Cl)cc1	nt	9.2%	nt	nt	nt	3.8%
Nc1ccc2oc3ccccc3c2c1	?	11.2µM*	22.5%	?	0.7%	?
CCCCn1c(N)c(N(CC(C)C)C(=O)CSCc2ccc(Cl)c(Cl)c2)c(=O)[nH]c1=O	-3.6%	nt	0.9%	-13.9%	nt	4.8%
Cc1ccccc1-c1nnc(SCC(=O)Nc2cccnc2Cl)o1	nt	nt	2.06µM*	nt	nt	nt
CCOC(=O)N1CCN(C(=O)c2cc(COc3cccc(C(C)=O)c3)on2)CC1	22.9%	nt	12.8%	?	nt	?
O=C(NC1CCCCCC1)c1ccc(N2CCCC2=O)cc1	3.98µM*	12.6µM*	9.2µM*	3.16µM*	-6.5%	13.5µM*
COc1ccc(-c2cc(C(=O)Oc3ccc(Cl)cc3)c3ccccc3n2)cc1	nt	3.2%	nt	nt	nt	-16.4%
COc1ccccc1N1CCN(C(=O)c2ccc(N3CCCCS3(=O)=O)cc2)CC1	-3.0%	nt	-10.0%	-0.2%	nt	2.4%
Nc1cc(Cl)c([N+](=O)[O-])cc1O	nt	6.4%	nt	nt	nt	nt
Cc1ccc(-c2nc3cc(Cl)ccc3o2)cc1NC(=O)c1cc([N+](=O)[O-])ccc1N1CCOCC1	nt	-4.7%	nt	nt	nt	?
COc1ccc(C(=O)/C=C/c2ccccc2)cc1	nt	20.6%	nt	nt	-25.7%	nt
CC(C)(C)S(=O)(=O)c1cnc(-c2ccccn2)nc1N	1.9%	nt	1.6%	23.6%	nt	-13.3%
CC(=O)Nc1cccc(NC(=O)CS(=O)(=O)c2cn(CC(=O)N(C(C)C)C(C)C)c3ccccc23)c1	0.9%	nt	1.9%	-3.3%	nt	-1.7%
COc1cccc(NC(=O)CSc2nc(=O)n(Cc3ccncc3)c3c2CCC3)c1	nt	nt	nt	nt	nt	0.5%
SMILES	NPC1 promoter act	SMN2 splice enh	ELG1 genotox	Rab9 prom act	Luc counter	FLuc counter
Cc1cccc(NC(=O)CCCNC(=O)c2ccc(Cl)cc2)n1	-2.2%	nt	-2.3%	1.4%	nt	2.3%
O=C1Nc2ccccc2N(O)N1c1cc(-c2cccc(Cl)c2)no1	2.5%	nt	0.6%	12.4%	14.4%	21.3µM*
Cc1ccc(NC(=O)Cn2nc(-c3ccco3)ccc2=O)cc1Cl	0.7%	nt	-0.9%	0.3%	nt	-3.3%
Cc1cc2nc(C)c(=O)n(C)c2cc1C	-2.3%	?	2.7%	-2.6%	-0.8%	1.1%
Cc1ccc(NC(=O)/C=C/c2ccco2)nc1	?	14.1µM*	4.11µM*	21.7%	-2.8%	6.01µM*
CCOC(=O)CNC(=O)N1CCc2cc(S(=O)(=O)N3CCC(C)CC3)ccc21	nt	-0.5%	nt	nt	nt	-1.5%
O=C(Nc1ccc2oc(-c3ccccc3F)nc2c1)c1ccccc1Cl	nt	14.1µM*	nt	nt	nt	3.38µM*
Fc1ccccc1-c1cc2ccccc2cn1	?	nt	?	-0.9%	nt	4.78µM*
O=C(COc1cc([N+](=O)[O-])cc2cccnc12)NCCC1=CCCCC1	-4.6%	nt	-9.5%	4.3%	nt	0.1%
Fc1ccccc1N1CCN(C2CCCN(Cc3cccc(C(F)(F)F)c3)C2)CC1 (stereo not drawn)	0.9%	nt	-9.3%	-3.8%	nt	3.8%
CC(C)c1cc(C(=O)Nc2cccc(Cl)c2)no1	0.891µM*	11.2µM*	?	0.891µM*	-25.7%	0.953µM*
CCn1c(/C(C#N)=C/c2ccccc2Cl)nc2ccccc21	nt	nt	nt	nt	nt	5.36µM*
O=C(Cc1nc2ccccc2[nH]1)N/N=C/c1ccccc1	5.0%	nt	1.3%	8.2%	nt	15.1µM*
COc1ccc(-c2nn(C)c3sc(C(=O)Nc4cc(OC)c(OC)c(OC)c4)cc23)cc1OC	nt	?	nt	nt	nt	8.49µM*
O=C(Nc1ccc(F)cc1)Nc1nnc(-c2ccco2)s1	?	19.0%	19.8%	2.82µM*	-2.1%	-18.7%
COc1ccccc1NC(=O)Nc1cccc(C(=O)O)c1	?	-13.6%	0.6%	?	-6.0%	12µM*
CC(C)CCNC(=S)Nc1ccc(Br)cc1	15.1%	21.6%	2.1%	20.5%	4.7%	21.3µM*
O=C(/C=C/c1ccc(Cl)cc1Cl)Nc1ccncc1	29.3%	-3.7%	?	26.8%	-3.4%	3.38µM*
COc1cc(C)ccc1OCC(=O)Nc1ccc2c(c1)OCO2	?	nt	?	2.82µM*	nt	7.57µM*
